The source of these data is PubChem BioAssay AID1445 (SRMLSC, 2008).

Several values for one entry are separate records, joined by “and”; a condition that tells them apart may be missing. Equal values may be shown once. The whole screen tested about 220,000 compounds, of which about 910 (0.41%) were called active. The sample holds actives, similar compounds and a random draw of the others, so the mix is not that of the screen.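 Rule for the calls: active = primary inhibition above the hit cutoff, then over 50% inhibition at one or more dose response concentrations (cut at about 23% in these data, passing the limit was not always enough); inconclusive = conflicting primary data, or primary hits not chosen for dose response; inactive = low primary inhibition, or under 50% at every dose.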 Entries with a potency or affinity are not part of this list. Some structures have more than one record in an assay (separate samples or runs), and their calls can disagree.

In the test the target is Aminopeptidase N (Plasmodium falciparum (isolate 3D7)) (UniProt O96935). The experiment in a line: P. falciparum M1AAP inhibitors, biochemical, fluorogenic H-Leu-NHMec substrate, 1536-well (AID 1445).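 Note: plate controls were DMSO full reaction for no effect and no enzyme background for full effect.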 As to conditions: recombinant M1AAP, H-Leu-NHMec fluorogenic kinetic assay; at 30 µM, stronger effect = higher value unless noted.
Chain of Aminopeptidase N (Plasmodium falciparum (isolate 3D7)) (O96935 whole entry, looked up): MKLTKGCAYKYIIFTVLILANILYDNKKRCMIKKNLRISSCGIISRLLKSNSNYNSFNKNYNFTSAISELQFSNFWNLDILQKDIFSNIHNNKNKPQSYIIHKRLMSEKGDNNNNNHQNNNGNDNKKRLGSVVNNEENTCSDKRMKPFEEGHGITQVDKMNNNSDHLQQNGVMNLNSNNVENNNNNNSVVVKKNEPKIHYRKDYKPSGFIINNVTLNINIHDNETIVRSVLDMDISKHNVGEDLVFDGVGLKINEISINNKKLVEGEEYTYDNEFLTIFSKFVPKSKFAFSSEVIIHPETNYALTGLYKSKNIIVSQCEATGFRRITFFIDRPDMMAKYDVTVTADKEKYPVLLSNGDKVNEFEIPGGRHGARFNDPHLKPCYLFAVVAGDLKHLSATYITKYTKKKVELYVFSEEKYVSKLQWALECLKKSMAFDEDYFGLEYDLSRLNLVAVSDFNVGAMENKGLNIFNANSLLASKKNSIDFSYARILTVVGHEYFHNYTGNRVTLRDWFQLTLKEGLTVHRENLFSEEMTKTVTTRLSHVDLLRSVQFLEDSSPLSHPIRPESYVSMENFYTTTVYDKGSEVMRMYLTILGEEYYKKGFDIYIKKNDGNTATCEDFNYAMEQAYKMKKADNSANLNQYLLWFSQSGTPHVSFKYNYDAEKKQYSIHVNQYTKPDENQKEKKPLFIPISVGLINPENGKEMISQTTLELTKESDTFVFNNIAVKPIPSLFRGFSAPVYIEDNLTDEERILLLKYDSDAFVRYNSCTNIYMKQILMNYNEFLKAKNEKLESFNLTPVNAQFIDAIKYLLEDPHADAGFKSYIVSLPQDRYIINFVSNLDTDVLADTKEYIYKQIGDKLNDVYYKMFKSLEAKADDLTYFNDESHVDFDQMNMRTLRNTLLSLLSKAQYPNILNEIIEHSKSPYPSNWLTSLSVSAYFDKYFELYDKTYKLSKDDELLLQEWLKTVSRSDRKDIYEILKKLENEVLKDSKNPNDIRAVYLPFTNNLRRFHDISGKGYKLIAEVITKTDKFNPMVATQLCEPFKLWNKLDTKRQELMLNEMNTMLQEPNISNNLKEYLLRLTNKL
As for `CCN(CC)C(=O)CSc1nc2ccsc2c(=O)n1CCCC(=O)NCCc1ccc(S(N)(=O)=O)cc1`, the inhibition (in general, the drop in the measured response relative to a control, in per cent) is 11.4% (inactive).
The same measure for `Cc1ccc(/C=N/N=C2\SCC(=O)N2CC2CC2)cc1`: 3.09% (inactive); for `O=c1nc(/C=C/c2ccc(-c3ccc(F)cc3)o2)cc(C(F)(F)F)[nH]1`: 27.6% (active).
The same measure for `COc1ccc(/C=N/NC(=O)C(Cc2c[nH]c3ccccc23)NC(=O)OCC(C)C)cc1[N+](=O)[O-]` (stereo not given): 3.34% (inactive); for `O=Cc1ccc(-c2ccc(F)cc2)o1`: 12.4% (inactive).
For the compound `COc1cc(/C=C/C(=O)O)ccc1OCc1cnc(Cl)s1`, the inhibition is 0.41% (inactive).
The same measure for `COc1cccc(/C=N/NC(=O)CN2CC(c3ccccc3)CC2=O)c1OC` (stereo not given): 0.13% (inactive); for `COc1cccc(/C=C(\CC(=O)O)c2nc3ccccc3s2)c1`: 11.8% (inactive); for `CCC(=O)NC(=S)Nc1ccc(N2CCOCC2)cc1`: 4.46% (inactive).
Turning to `Fc1ccc2c(c1)C1C=CCC1C(c1cc3c(cc1Br)OCO3)N2` (stereo not given), the inhibition was 5.12% (inactive).
With `COc1ccc(OC)c(CC(NC(C)=O)C(=O)NC2CCN(c3nc(OC)nc(OC)n3)CC2)c1` (stereo not given), the inhibition was 4.38% (inactive).
For `O=C(NCc1cccs1)c1nn2cccnc2c1Cl`, the inhibition was 12.7% (inactive).
Take `O=S(=O)(Nc1ccc2c(c1)OCCO2)c1cccs1`: the inhibition is -2.25% (inactive).
Regarding `CCOC(=O)C1ON2CCCCC2C1(O)C(F)(F)F` (stereo not given), the inhibition was 4.11% (inactive).
As for `O=C(/C(=C/O)N=Nc1ccc(Cl)cc1)c1ccncc1`, the inhibition was 0.62% (inactive).
Take `Cc1ccc(OCCCNCCO)c(Br)c1`: the inhibition was 9.5% (inactive).
Consider `O=c1oc2c(CN3CCOCC3)c(O)ccc2c2ccccc12`, for which the inhibition is 3.91% (inactive).
For `O=C(NCc1ccccc1Cl)C1CCCN(S(=O)(=O)c2cnc[nH]2)C1` (stereo not given), the inhibition was 4.7% (inactive).
As for `O=C(NCc1cccs1)C1CCCN(S(=O)(=O)c2cccs2)C1` (stereo not given), the inhibition is 14.9% (inactive).
As for `N#Cc1cn(CC(=O)N2CCCc3ccccc32)c2ccccc12`, the inhibition is 9.27% (inactive).
Consider `COc1cc(C(=O)Nc2ccc(S(=O)(=O)Nc3ncccn3)cc2)c([N+](=O)[O-])cc1OC`, for which the inhibition was 1.81% (inactive).
With `O=C(Cn1nnc2ccccc2c1=O)NCC1CCC(C(=O)O)CC1` (stereo not given), the inhibition is 0.69% (inactive).
`COc1cccc(NS(=O)(=O)c2ccc3c(c2)C2C=CCC2C(c2ccc(C(=O)O)cc2)N3)c1` (stereo not given): the inhibition is 22.8% (inactive).
To `COC(=O)[C@H](CC(C)C)NC(=O)NCc1ccc(Cl)cc1` belongs 5.26% (inactive); to `Cc1c2cc(O)c(=O)cc-2oc2cc(O)c(O)cc12`, 24.7% (active) and 6.57% (inactive); to `CN(C)S(=O)(=O)c1ccc(N2CCOCC2)nc1`, 8.35% (inactive).
On to `C=CCn1c(SCc2c(C(=O)OC)sc(N)c2C(=O)OC)nnc1-c1ccc(Br)cc1`, for which the inhibition was 6.79% (inactive).
`O=C(COC(=O)CCSc1ccc(Cl)cc1)NCCc1ccccc1`: the inhibition was -5.52% (inactive).
For `COc1cc(CNc2ccc(O)cc2)cc(Br)c1OCc1ccccc1F`, the inhibition is 7.46% (inactive).
In the case of `Cc1nn(-c2ccccc2)c(Cl)c1/C=C1\C(=O)N(C)C(=S)N1C`, the inhibition is 5.11% (inactive).
For the compound `CN(Cc1c(F)cccc1Cl)c1ccc(S(=O)(=O)N2CCOCC2)cn1`, the inhibition was -2.07% (inactive).
As for `CN(Cc1cnccn1)Cc1nc(Cc2cccc(F)c2)no1`, the inhibition is 2.76% (inactive).
On to `CSc1nnc2c3cc(C)ccc3n(Cc3ccccc3)c2n1`, for which the inhibition was 1.58% (inactive).
For `CCCn1nc2cc(C(=O)NC3CCc4ccccc43)ccc2c1OCC` (stereo not given), the inhibition is 4.98% (inactive).
Consider `CCc1ccc2nc(N3C(=O)C(O)=C(C(=O)c4ccco4)C3c3cccs3)sc2c1` (stereo not given), for which the inhibition is 14.9% (inactive).
Consider `O=[n+]1c2c(n([O-])c3ccccc31)CCCC2`, for which the inhibition is 2.78% (inactive).
Take `CC1=NN(c2ccccc2)C(=O)C1C(=O)c1ccccc1` (stereo not given): the inhibition is 14.1% (inactive).
For `CSc1nc(N(CCO)CCO)c2sc3nc(-c4ccco4)c4c(c3c2n1)CCC4`, the inhibition was 27.5% (active).
With `CC(=O)Cc1nsc(NC(=O)c2ccc(Br)o2)n1`, the inhibition was 0.84% (inactive).
On to `CS(=O)(=O)c1ccc2nc(NC(=O)c3ccc(N4C(=O)CCC4=O)cc3)sc2c1`, for which the inhibition is 5.15% (inactive).
To `O=C(NNC(=O)c1ccccc1Br)c1ccc(Cl)cc1` belongs -5.75% (inactive); to `Cc1[nH]c(=O)c(C#N)c(C)c1Cc1ccc(Cl)cc1Cl`, 4.22% (inactive); to `CCOC(=O)C1CCCN(CC(=O)/C=C2/N(C)c3ccccc3C2(C)C)C1` (stereo not given), 9.72% (inactive).
For `O=C(C(=O)N1CCN(c2cccc(Cl)c2)CC1)c1c[nH]c2ccccc12`, the inhibition is 2.96% (inactive).
On to `CC(=O)N1CCN(c2ccc(NC(=O)C(C)Oc3ccc(Cl)cc3Cl)cc2)CC1` (stereo not given), for which the inhibition was 4.51% (inactive).
`Nc1cc(-c2cccc(F)c2)nn1S(=O)(=O)c1cccc2nsnc12`: the inhibition was 6.59% (inactive).
In the case of `CCC(C)N1C(=O)/C(=C/c2c(NCCCOC(C)C)nc3c(C)cccn3c2=O)SC1=S` (stereo not given), the inhibition was 10.2% (inactive).
As for `O=C1NC(=S)N/C1=C\c1cccc([N+](=O)[O-])c1`, the inhibition was -1.35% (inactive).
On to `COCC(=O)N1CCN(c2cccc(C(F)(F)F)c2)CC1`, for which the inhibition was -4.62% (inactive).
The same measure for `Cc1cc(NC(=O)c2ccc(N3CCCC3)c([N+](=O)[O-])c2)no1`: -2.39% (inactive); for `CN(C)C(=O)c1c([N+](=O)[O-])c(C(C)(C)C)nn1C`: 9.14% (inactive); for `O=c1c(-c2nc3ccccc3s2)cccn1Cc1ccccc1`: 25.6% (active).
For `Cn1c(SCc2ccccc2)nc2ccsc2c1=O`, the inhibition was 2.71% (inactive).
Take `COCc1cc(C)nc(N/N=C/c2ccc(-c3ccc(C(=O)O)c(Cl)c3)o2)c1C#N`: the inhibition is 15.5% (inactive).
Regarding `Cc1oc2c(CN3CCOCC3)c(O)ccc2c(=O)c1-c1ccc(Cl)cc1`, the inhibition was 7.87% (inactive).
As for `Cc1nc2ccc(Cl)cc2c(-c2ccccc2Cl)c1CC(=O)O`, the inhibition is -0.5% (inactive).
With `CCc1c(C)c2ccc(OCC(=O)N(C)C)c(C)c2oc1=O`, the inhibition is 0.38% (inactive).
Take `CCOP(=O)(OCC)C(Nc1ccccc1)c1ccco1` (stereo not given): the inhibition was 0.74% (inactive).
For the compound `CC(=O)c1ccc(OC(C)C)c(CSc2nc(O)cc(=O)[nH]2)c1`, the inhibition was 36.7% (inactive).
`Cc1nn2c(N3CCCC3)c3c(nc2c1-c1ccccc1)CCC3`: the inhibition is 7% (inactive).
The same measure for `COCCNc1oc(-c2ccccc2Cl)nc1C#N`: 10.4% (inactive); for `O=C(CN1C(=O)C2C3C=CC(C3)C2C1=O)Nc1ccc(C(=O)O)cc1` (stereo not given): 14.6% (inactive); for `CC1CCCCN1Cc1c(O)ccc2c(=O)c(-c3nc4ccccc4s3)c(N)oc12` (stereo not given): 17.1% (inactive).
To `c1ccc(Oc2cccc(NC3=NCCC3)c2)cc1` belongs 29.3% (active).
With `O=C(NCc1cccs1)C1CCCN1S(=O)(=O)c1ccccc1F` (stereo not given), the inhibition was 2.94% (inactive).
To `NC(=O)c1cccc(CC(=O)c2ccccc2)c1` belongs 8.26% (inactive).
Turning to `CC1C/C(=N/Nc2ccc([N+](=O)[O-])cc2[N+](=O)[O-])CC(C)(C)C1` (stereo not given), the inhibition is -1.42% (inactive).
For `Cn1nc(-c2ccc(Cl)cc2)cc1NC(=O)CCCC(=O)O`, the inhibition was -1.87% (inactive).
`CCOP(=O)(OCC)c1nc(-c2cccc3ccccc23)oc1NCc1ccc(OC)cc1`: the inhibition was 16.1% (inactive).
With `S=C(NC1CC1)N1CCN(c2ccc(Cl)cc2)CC1`, the inhibition is -2.34% (inactive).
Regarding `COc1ccc(OC)c(-n2c(SCC(=O)NCc3ccco3)nnc2-c2c[nH]c3ccccc23)c1`, the inhibition was 24.5% (active).
In the case of `COc1cc(NC(=O)CSc2nnnn2Cc2ccccc2)cc(OC)c1`, the inhibition was -0.13% (inactive).
For the compound `CC(Sc1ccc(Cl)cc1)C(=O)Nc1ccccc1C(=O)N1CCOCC1` (stereo not given), the inhibition was -3.03% (inactive).
In the case of `CC(=O)NC(C)CCc1ccccc1` (stereo not given), the inhibition is -2.08% (inactive).
With `COc1cccc(C(=O)NN2C(=O)C3C4C=CC(O4)C3C2=O)c1` (stereo not given), the inhibition is 6.4% (inactive).
Take `O=C(CCCCl)OCc1cn(-c2ccc(Cl)cc2)nn1`: the inhibition is 8.74% (inactive).
Take `CCOC(=O)c1ccc(NC(=O)CNS(=O)(=O)c2ccccc2)cc1`: the inhibition was 2.05% (inactive).
For the compound `CCCC1=NN2C(=N)/C(=C\c3ccc(SCc4ccco4)o3)C(=O)N=C2S1`, the inhibition was 20.4% (inactive).
Take `CC(C)Sc1nc2c(c(=O)n1C)SC(C)C2` (stereo not given): the inhibition was 11.9% (inactive).
In the case of `CSc1nc2c(c(=O)[nH]1)C(c1cccs1)C1=C(CCCC1=O)N2` (stereo not given), the inhibition is 9.61% (inactive).
Consider `C[N+]1(CCCOC(=O)C2(c3ccccc3)CCCC2)CCOCC1`, for which the inhibition was 12.4% (inactive).
To `COc1ccc2c(c1)C=C(CN1CCN(C(C)C)C(CCO)C1)CO2` (stereo not given) belongs -13.9% (inactive); to `CCCC1=[N+](CC)CCn2c(C)ccc21`, 47.2% (active).
Consider `O=C(N/N=C\c1ccc(O)c([N+](=O)[O-])c1)C1COc2ccccc2O1` (stereo not given), for which the inhibition is 21.5% (inactive).
On to `Cc1cc(=O)n(-c2ccc(Cl)cc2)c(=O)[nH]1`, for which the inhibition was -2% (inactive).
`Cc1cccc(NC(=O)CN2C(=O)S/C(=C\c3ccc(-c4cccc(C(=O)O)c4C)o3)C2=O)c1`: the inhibition was 2.36% (inactive).
As to `O=C(NCCn1ccc2ccccc21)c1ccc(S(=O)(=O)N2CCOCC2)cc1`, the inhibition is 8.48% (inactive).
To `Cc1ccc(S(=O)(=O)c2c(C)nn(C(C)(C)C)c2OC(=O)c2ccco2)cc1` belongs 27.3% (active).
`CC(=O)Nc1ccc(-c2csc(N/N=C(/C)c3ccccc3)n2)cc1`: the inhibition is 11.9% (inactive).
Regarding `O=C(c1cnn2ccccc12)N1CCN(C2CCCCC2)CC1`, the inhibition is 26.7% (active).
For the compound `N=C1/C(=C\c2ccc(-c3cccc(Cl)c3)o2)C(=O)N=C2SC=C(c3ccccc3)N12`, the inhibition is 15.9% (inactive).
For `O=C(NCc1ccco1)C1CCCN(S(=O)(=O)c2cccc3cccnc23)C1` (stereo not given), the inhibition is 9.65% (inactive).
Consider `O=C(NN=C1CCCCCC1)NC1CCCCC1`, for which the inhibition is -3.52% (inactive).
For `COc1cc(/C=C/C(=O)O)cc(S(=O)(=O)N2CCc3ccccc32)c1OC`, the inhibition was 7.41% (inactive).
With `COC(=O)C(=Nc1ccccc1)/C(C(=O)C(=O)N(C)c1ccccc1)=C(\O)c1ccccc1`, the inhibition was 16.3% (inactive).
